Reference: PubChem BioAssay (NCATS)
Records with an inconclusive call do not appear. Calls of active or inactive are those of the source. Unless noted, calls come from the whole dose curve.

How the values were obtained:
[1] = target: Lysosomal acid glucosylceramidase (Homo sapiens) (UniProt P04062); assay: Glucocerebrosidase-p2 (AID 348; in the data active = potency below about 10 µM; note: potency is the fitted concentration of half-maximal effect); conditions: purified GBA, blue fluorogenic substrate, 40 min
Chain of Lysosomal acid glucosylceramidase (Homo sapiens) (P04062 whole entry, looked up): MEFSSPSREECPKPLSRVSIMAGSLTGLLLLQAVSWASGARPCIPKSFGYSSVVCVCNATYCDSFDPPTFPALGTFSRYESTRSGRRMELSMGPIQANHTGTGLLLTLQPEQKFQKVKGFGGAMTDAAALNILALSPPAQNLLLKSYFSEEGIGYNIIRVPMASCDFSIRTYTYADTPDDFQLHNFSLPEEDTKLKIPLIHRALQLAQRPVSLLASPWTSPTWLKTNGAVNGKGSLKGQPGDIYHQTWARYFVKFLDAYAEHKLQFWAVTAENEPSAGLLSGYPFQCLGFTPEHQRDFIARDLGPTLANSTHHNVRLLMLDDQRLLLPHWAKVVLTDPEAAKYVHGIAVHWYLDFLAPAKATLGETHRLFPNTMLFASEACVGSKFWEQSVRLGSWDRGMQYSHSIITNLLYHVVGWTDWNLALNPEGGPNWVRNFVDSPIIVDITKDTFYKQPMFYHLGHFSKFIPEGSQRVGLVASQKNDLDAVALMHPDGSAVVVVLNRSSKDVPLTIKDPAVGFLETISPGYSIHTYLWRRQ
Procedure, shortened: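 Compounds titrated from 0.6 nM upwards against 0.2 nM enzyme in pH 5.9 citric acid/KH2PO4, taurocholate, tween-20; blue fluorogenic substrate 80 uM, 40 min room temperature, stopped and read Ex 365/Em 440 for AC50.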

[2] = target: Cytochrome P450 1A2 (Homo sapiens) (UniProt P05177); assay: p450-cyp1a2 (AID 410); conditions: recombinant CYP1A2, luciferin-ME demethylation, luminescence; series mostly up to 57 µM; note: potency is the fitted concentration of half-maximal effect;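 for activity change, negative = inhibition: -100% = full effect of reference inhibitor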
Chain of Cytochrome P450 1A2 (Homo sapiens) (P05177 whole entry, looked up): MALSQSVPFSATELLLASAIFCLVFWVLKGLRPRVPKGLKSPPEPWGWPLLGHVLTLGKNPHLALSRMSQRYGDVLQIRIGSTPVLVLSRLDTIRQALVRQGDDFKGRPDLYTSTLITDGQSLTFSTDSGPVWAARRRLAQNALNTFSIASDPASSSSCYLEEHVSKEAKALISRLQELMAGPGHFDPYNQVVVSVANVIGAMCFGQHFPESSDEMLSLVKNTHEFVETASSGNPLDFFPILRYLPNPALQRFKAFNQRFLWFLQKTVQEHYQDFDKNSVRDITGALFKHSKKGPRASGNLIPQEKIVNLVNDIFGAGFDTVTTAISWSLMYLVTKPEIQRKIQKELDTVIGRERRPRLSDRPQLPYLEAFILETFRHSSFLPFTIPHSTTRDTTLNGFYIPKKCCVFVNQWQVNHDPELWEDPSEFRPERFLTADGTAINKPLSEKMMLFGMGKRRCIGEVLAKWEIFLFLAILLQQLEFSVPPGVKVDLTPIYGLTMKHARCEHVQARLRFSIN
Procedure, shortened: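 Inhibition was calculated relative to 57 uM furafylline (full inhibition). The reaction used human CYP1A2 at 20nM with Luciferin-ME at its Km, 100uM, driven by an NADPH-regenerating system for 60 min at room temperature.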

[3] = target: Glucocorticoid receptor (Homo sapiens) (UniProt P04150); assay: GR-GFP Redistribution (AID 450;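 active = compounds whose dose series gives a full or clear partial fitted curve of increased nuclear translocation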; note: potency is the fitted concentration of half-maximal effect); conditions: U2OS GR-GFP nuclear translocation, laser cytometry, 2 h
Chain of Glucocorticoid receptor (Homo sapiens) (P04150 whole entry, looked up, the tested form may be a part): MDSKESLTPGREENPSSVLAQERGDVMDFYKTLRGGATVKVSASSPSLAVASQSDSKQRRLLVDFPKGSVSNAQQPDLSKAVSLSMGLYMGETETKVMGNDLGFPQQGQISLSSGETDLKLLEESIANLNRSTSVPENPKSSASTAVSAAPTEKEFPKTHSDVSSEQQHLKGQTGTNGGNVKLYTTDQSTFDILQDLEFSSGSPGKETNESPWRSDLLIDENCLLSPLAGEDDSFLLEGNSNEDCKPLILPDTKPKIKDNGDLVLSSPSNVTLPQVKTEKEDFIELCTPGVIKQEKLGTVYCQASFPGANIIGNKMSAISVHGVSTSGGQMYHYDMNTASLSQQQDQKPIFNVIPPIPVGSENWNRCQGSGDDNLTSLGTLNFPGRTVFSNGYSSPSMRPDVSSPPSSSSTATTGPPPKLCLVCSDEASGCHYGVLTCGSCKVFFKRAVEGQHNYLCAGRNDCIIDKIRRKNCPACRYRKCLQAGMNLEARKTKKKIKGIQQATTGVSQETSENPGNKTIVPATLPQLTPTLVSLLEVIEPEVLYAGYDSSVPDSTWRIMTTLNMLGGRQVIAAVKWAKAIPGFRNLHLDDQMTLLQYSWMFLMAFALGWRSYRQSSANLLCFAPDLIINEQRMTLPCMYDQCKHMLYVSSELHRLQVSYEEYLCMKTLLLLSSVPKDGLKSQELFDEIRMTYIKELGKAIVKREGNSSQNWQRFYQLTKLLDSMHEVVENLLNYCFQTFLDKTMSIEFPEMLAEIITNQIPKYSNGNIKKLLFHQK

[4] = target: Glucocorticoid receptor (Homo sapiens) (UniProt P04150); assay: GR-EFC Redistribution (AID 451); conditions: CHO-K1 GR-EFC translocation, beta-gal luminescence, 2 h; note: potency is the fitted concentration of half-maximal effect
Procedure, shortened: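 CHO-K1 cells stably expressing nuclear-localized β-gal enzyme acceptor and GR fused C-terminally to the enzyme donor fragment; ligand-driven nuclear translocation restores β-gal by complementation. Compounds titrated up to 46 uM final, 2 h at 37 °C; luminescence read.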

[5] = target: Mitogen-activated protein kinase 10 (Mus musculus) (UniProt Q61831); assay: JNK3 AlphaScreen Assay (AID 530; active = well fitted curve in either direction with a large enough effect, not every such curve was filed as active;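 note: kinase came from lysate of stimulated human HepG2 cells; signal reports phosphorylation of biotinylated GST-cJun 1-79 at Ser73 with 10 µM ATP; % is set by controls: 0 for no effect and ±100 for the full control effect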); conditions: JNK3 lysate, c-Jun phosphorylation; series mostly up to 57.1 µM
Procedure, shortened: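 JNK3 came from HepG2 lysates pre-activated with IL-1beta and TNF-alpha and phosphorylated biotinylated GST-cJun (1-79) at 10 uM ATP, pH 7.6, room temperature. Compounds were titrated. AlphaScreen signal used anti-phospho-cJun (Ser73) antibody.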

[6] = target: Cytochrome P450 3A4 (Homo sapiens) (UniProt P08684); assay: qHTS Assay for Activators of Cytochrome P450 3A4 (AID 885; active = well fitted curve in the direction sought with a large enough effect; an effect the other way counts as inactive or inconclusive; note: nearly all actives have a fitted effect of over 65% in size); conditions: recombinant CYP3A4, Luciferin-PPXE luminescence, 60 min; series mostly up to 57.1 µM
Chain of Cytochrome P450 3A4 (Homo sapiens) (P08684 whole entry, looked up): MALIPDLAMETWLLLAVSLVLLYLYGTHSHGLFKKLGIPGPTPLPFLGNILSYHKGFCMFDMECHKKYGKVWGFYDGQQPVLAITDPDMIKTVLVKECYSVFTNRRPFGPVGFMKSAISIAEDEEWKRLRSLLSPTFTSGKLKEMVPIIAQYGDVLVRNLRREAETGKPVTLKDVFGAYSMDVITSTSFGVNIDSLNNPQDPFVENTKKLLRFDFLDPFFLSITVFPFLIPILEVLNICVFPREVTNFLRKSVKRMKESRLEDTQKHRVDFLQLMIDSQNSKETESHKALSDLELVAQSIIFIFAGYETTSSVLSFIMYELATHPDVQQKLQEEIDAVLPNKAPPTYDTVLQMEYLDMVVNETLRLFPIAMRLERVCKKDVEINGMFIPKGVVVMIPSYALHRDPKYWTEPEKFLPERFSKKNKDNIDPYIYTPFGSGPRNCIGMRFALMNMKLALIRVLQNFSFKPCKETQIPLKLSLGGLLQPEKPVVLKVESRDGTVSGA
Procedure, shortened: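 Signal was normalized against complete inhibition by 57 uM ketoconazole. The reaction used 20nM CYP3A4 with 25uM Luciferin-PPXE, 10-min compound preincubation and a 60-min NADPH-supported step at RT.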

[7] = Confirmation and Secondary Assay for Modulators of Hemoglobin Beta Chain Splicing at IVS2 654 locus (AID 910; active = well fitted curve in the direction sought with a large enough effect; an effect the other way counts as inactive or inconclusive;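 note: per-well total GFP intensity by laser scanning cytometry after 2-day treatment; % of control where 0% means no effect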); conditions: HeLa EGFP-654 splicing reporter, GFP fluorescence, 48 h; series mostly up to 38.3 µM
Procedure, shortened: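 HeLa cells stably carrying EGFP interrupted by mutant beta-globin IVS2-654 intron (CMV-driven) were treated with compound for 2 days at 37C; corrected splicing was scored as total peak GFP intensity per well (488 nm excitation, 500-520 nm emission).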

[8] = Confirmation and Secondary Assay for Modulators of Hemoglobin Beta Chain Splicing at IVS2 705 locus (AID 930; active = well fitted curve in the direction sought with a large enough effect; an effect the other way counts as inactive or inconclusive;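 note: HeLa cells stably expressing the EGFP-705 splicing reporter; % of control where 0% means no effect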); conditions: HeLa EGFP-705 splicing reporter, GFP fluorescence, 48 h; series mostly up to 38.3 µM
Procedure, shortened: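 HeLa cells stably carrying EGFP interrupted by mutant beta-globin IVS2-705 intron (CMV-driven) were seeded at 500 cells/well, treated next day with compound for 2 days at 37C; corrected splicing restores EGFP, read as total peak GFP intensity per well.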

[9] = qHTS Assay for Lipid Storage Modulators (AID 1519); conditions: Drosophila S3 cells, BODIPY lipid droplet/cell ratio, laser cytometry, cells loaded with oleic acid; for activity change, negative = inhibition: at 57.5 µM (top of the series)
Procedure, shortened: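 Cells seeded at 5,000 per well were treated with compounds over a concentration series and loaded with oleic acid (400 uM, as added). Lipid droplet fluorescence (488 nm excitation, 500-530 nm channel) was read by laser-scanning cytometry and normalized to 20 uM Triacsin C.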

[10] = Primary qHTS for small molecule stabilizers of the endoplasmic reticulum resident proteome: Secreted ER Calcium Modulated Protein (SERCaMP) assay (AID 1508630; active = well fitted curve in the direction sought with a large enough effect; an effect the other way counts as inactive or inconclusive; note: % is set by controls: 0 for no effect and ±100 for the full control effect); conditions: SH-SY5Y GLuc-SERCaMP (Gaussia luciferase released on ER calcium loss) secretion, thapsigargin, luminescence; series mostly up to 38.4 µM
Procedure, shortened: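 GLuc-SERCaMP-expressing SH-SY5Y cells, pretreated 16 h with compound, are challenged with thapsigargin to empty ER calcium stores; after 4 h, coelenterazine is added directly to the medium and luminescence is imaged.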

[11] = NFAT Signaling Pathway (AID 444; active = well fitted curve in either direction with a large enough effect, not every such curve was filed as active;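 note: carbachol stimulus at about its EC50 of 1 µM final; % is set by controls: 0 for no effect and ±100 for the full control effect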); conditions: Jurkat NFAT-bla M1, carbachol, beta-lactamase ratio, 5 h; at 7.69 µM (top of the series) unless noted
Procedure, shortened: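 Jurkat cells carrying an NFAT-driven β-lactamase reporter and co-transfected muscarinic M1 receptor were treated with compound plus carbachol (1 uM final, an EC50 level) for 5 h at 37 °C. CCF4 loading followed for 1 h at RT; 460/530 nm ratio gave %activity.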

[12] = Stat Signaling Pathway (AID 446; active = well fitted curve in either direction with a large enough effect, not every such curve was filed as active;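 note: ME-180 cervical cancer cells given 40 pM IL-6 alongside compound; SIE-controlled beta-lactamase reporter measured as 460/530 nm FRET emission ratio; % is set by controls: 0 for no effect and ±100 for the full control effect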); conditions: ME-180 SIE beta-lactamase reporter, IL-6 stimulated, 5 h; at 7.69 µM (top of the series) unless noted
Procedure, shortened: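 Reporter line: ME-180 cervical carcinoma, SIE-beta-lactamase. Treatment: compound with 40 pM IL-6, 5 hrs, 37 C, in low-serum OPTI-MEM with 10 mM HEPES pH 7.3. Detection: 460/530 nm fluorescence.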

[13] = target: 3',5'-cyclic-AMP phosphodiesterase 4B (Homo sapiens) (UniProt Q07343); assay: qHTS Assay for Inhibitors of PDE-IV (AID 607; active = well fitted activation curve with a large enough effect in the main read-out, with a control signal flat, not every such curve was filed as active; note: % of control where 0% means no effect); conditions: HEK293 ACTOne CNG channel cells, membrane potential fluorescence; series mostly up to 22.9 µM
Chain of 3',5'-cyclic-AMP phosphodiesterase 4B (Homo sapiens) (Q07343 whole entry, looked up): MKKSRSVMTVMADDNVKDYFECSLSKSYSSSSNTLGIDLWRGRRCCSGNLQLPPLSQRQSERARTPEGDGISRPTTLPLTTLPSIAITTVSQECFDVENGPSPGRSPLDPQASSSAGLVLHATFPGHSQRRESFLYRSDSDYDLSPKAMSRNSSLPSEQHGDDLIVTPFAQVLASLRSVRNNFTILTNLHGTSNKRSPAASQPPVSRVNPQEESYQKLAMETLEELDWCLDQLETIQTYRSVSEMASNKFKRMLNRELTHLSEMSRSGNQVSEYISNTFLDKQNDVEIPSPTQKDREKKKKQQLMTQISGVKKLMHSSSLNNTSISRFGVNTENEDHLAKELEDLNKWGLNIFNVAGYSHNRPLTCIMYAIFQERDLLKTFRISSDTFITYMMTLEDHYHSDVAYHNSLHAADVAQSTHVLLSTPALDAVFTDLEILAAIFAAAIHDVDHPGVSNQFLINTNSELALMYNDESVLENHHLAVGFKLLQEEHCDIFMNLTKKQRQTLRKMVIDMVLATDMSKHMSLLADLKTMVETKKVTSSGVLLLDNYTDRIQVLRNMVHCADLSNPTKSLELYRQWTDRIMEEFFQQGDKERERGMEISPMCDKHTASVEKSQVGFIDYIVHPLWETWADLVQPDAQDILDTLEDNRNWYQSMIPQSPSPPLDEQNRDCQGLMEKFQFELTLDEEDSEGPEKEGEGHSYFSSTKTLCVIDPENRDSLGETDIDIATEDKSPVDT
Procedure, shortened: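 Cell-based read-out of cAMP via a modified cyclic nucleotide-gated channel and membrane potential dye (535/590 nm) in HEK293 cells expressing PDE4 endogenously. Compounds tested up to 22.9 uM final; 100 uM RO 20-1724 reference.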

[14] = target: Cytochrome P450 2C19 (Homo sapiens) (UniProt P33261); assay: qHTS Assay for Inhibitors and Substrates of Cytochrome P450 2C19 (AID 899; active = well fitted curve in the direction sought with a large enough effect; an effect the other way counts as inactive or inconclusive; note: potency is the fitted concentration of half-maximal effect; nearly all actives have a fitted effect of over 60% in size); conditions: recombinant CYP2C19, luciferin-H EGE luminescence; series mostly up to 57.1 µM
Chain of Cytochrome P450 2C19 (Homo sapiens) (P33261 whole entry, looked up): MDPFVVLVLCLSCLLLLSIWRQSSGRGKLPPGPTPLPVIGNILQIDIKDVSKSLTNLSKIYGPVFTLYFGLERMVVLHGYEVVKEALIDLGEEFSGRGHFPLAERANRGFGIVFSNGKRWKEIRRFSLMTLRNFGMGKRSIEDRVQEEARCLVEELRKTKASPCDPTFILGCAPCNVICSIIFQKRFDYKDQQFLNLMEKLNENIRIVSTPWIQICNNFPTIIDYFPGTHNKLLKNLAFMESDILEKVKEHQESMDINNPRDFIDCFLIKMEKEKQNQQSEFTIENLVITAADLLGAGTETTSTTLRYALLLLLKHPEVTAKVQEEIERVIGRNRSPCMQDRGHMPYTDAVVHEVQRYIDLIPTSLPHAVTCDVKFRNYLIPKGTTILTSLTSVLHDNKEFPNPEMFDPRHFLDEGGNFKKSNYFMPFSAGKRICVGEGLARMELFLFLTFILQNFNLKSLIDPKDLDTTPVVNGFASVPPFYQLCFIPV
Procedure, shortened: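 Human CYP2C19 (5nM) with Luciferin-H EGE at 10uM (its KM) in 50mM KPO4 was preincubated with compound for 10 min at 37C. NADPH regeneration started a 60 min 37C reaction. Luciferin was read by luminescence, normalized to 57uM ketoconazole.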

[15] = target: Cytochrome P450 2D6 (Homo sapiens) (UniProt P10635); assay: qHTS Assay for Inhibitors and Substrates of Cytochrome P450 2D6 (AID 891; active = well fitted curve in the direction sought with a large enough effect; an effect the other way counts as inactive or inconclusive; note: potency is the fitted concentration of half-maximal effect; nearly all actives have a fitted effect of over 60% in size); conditions: recombinant CYP2D6, luciferin-ME EGE luminescence; series mostly up to 57.1 µM
Chain of Cytochrome P450 2D6 (Homo sapiens) (P10635 whole entry, looked up): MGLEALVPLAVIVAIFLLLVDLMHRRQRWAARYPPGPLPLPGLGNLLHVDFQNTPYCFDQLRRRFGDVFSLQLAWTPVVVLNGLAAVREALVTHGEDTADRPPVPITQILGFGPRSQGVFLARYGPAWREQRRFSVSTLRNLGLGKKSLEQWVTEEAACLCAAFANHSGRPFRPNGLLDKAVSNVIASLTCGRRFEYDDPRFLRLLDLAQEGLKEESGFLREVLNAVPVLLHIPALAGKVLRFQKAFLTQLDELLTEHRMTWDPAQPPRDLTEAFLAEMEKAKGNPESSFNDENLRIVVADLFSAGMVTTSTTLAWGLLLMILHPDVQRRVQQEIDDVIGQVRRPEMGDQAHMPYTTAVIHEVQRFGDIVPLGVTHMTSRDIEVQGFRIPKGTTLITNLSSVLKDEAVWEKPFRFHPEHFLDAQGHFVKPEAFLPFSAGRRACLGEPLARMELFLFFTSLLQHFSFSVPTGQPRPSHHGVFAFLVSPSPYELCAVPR
Procedure, shortened: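 Human CYP2D6 (5 nM) with 30 uM Luciferin-ME EGE (at Km) in 100 mM KPO4, compound preincubated 10 min, then NADPH regeneration system for 60 min at room temperature. Luciferin read by luminescence; normalized to 1.43 uM quinidine.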

[16] = target: Cytochrome P450 3A4 (Homo sapiens) (UniProt P08684); assay: qHTS Assay for Inhibitors and Substrates of Cytochrome P450 3A4 (AID 884; active = well fitted curve in the direction sought with a large enough effect; an effect the other way counts as inactive or inconclusive; note: potency is the fitted concentration of half-maximal effect; nearly all actives have a fitted effect of over 50% in size); conditions: recombinant CYP3A4, Luciferin-PPXE luminescence; series mostly up to 57.1 µM
Procedure, shortened: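 20 nM human CYP3A4 with 25 uM Luciferin-PPXE (at KM) in 200 mM KPO4, preincubated 10 min with compound; NADPH regeneration started a 60 min RT reaction. Luciferin detected by luminescence, normalized to 57 uM ketoconazole as full inhibition.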

[17] = AP1 Signaling Pathway (AID 357; active = well fitted curve in either direction with a large enough effect, not every such curve was filed as active); conditions: ME-180 (cervical carcinoma) AP-1-bla reporter, EGF-induced, beta-lactamase ratio, 5 h; at 7.69 µM (top of the series) unless noted
Procedure, shortened: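 Beta-lactamase reporter under AP-1 response element, ME-180 background. Stimulus: EC50 EGF. Compound exposure 5 h, 37 °C. Detection: CCF4, 2.5 h RT, 460/530 nm. Values: AC50 from titration.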

[18] = target: Ubiquitin carboxyl-terminal hydrolase 1 (Homo sapiens) (UniProt O94782); assay: Inhibitors of USP1/UAF1: Pilot qHTS (AID 504865; active = well fitted curve in the direction sought with a large enough effect; an effect the other way counts as inactive or inconclusive;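 note: rhodamine fluorescence freed from ubiquitin-rhodamine substrate followed over time; top concentration of the series differs between compounds; % is set by controls: 0 for no effect and ±100 for the full control effect; nearly all actives have a fitted effect of over 35% in size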); conditions: purified USP1/UAF1, Ub-rhodamine cleavage fluorescence; series mostly up to 54.9 µM
Chain of Ubiquitin carboxyl-terminal hydrolase 1 (Homo sapiens) (O94782 whole entry, looked up): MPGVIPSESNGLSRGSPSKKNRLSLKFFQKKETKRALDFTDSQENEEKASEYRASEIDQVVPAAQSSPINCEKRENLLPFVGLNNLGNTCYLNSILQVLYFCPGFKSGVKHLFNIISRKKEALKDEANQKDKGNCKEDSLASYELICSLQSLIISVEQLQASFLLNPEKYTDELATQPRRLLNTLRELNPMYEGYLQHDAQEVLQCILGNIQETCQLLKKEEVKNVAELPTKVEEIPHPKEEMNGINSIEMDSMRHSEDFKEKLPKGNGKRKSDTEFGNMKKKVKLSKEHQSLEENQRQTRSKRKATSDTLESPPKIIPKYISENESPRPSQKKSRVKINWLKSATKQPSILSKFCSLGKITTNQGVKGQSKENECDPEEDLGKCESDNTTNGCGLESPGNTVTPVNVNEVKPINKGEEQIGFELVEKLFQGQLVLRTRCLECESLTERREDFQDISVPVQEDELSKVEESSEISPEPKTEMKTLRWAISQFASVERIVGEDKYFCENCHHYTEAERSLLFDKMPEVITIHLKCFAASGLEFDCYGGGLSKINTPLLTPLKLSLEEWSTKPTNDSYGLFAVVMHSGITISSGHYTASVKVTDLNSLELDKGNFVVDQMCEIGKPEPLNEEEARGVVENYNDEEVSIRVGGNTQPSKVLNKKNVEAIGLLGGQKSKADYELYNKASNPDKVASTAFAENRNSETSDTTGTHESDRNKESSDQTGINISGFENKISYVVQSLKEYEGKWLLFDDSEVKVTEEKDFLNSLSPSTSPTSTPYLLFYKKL
Procedure, shortened: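 In 50mM HEPES pH 7.8 containing 0.5mM EDTA, 1mM TCEP, 0.1 mg/ml BSA and 0.01% Tween-20, 1nM USP1/UAF1 is exposed to compound for 15 min, then Ub-Rho (150nM final) is added and fluorescence is read over time.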

[19] = measured here: cell count channel max response
[20] = measured here: lipid channel max response

SMILES | Potency [1] | Potency [2] | Potency [3] | Potency [4] | Potency [5] | Potency [6] | Potency [7] | outcome [8] | activity change, negative = inhibition [9] | max response [9, 19] [%] | max response [9, 20] [%] | outcome [10] | activity change, negative = inhibition [11] | activity, negative = inhibition [12] | Potency [13] | Potency [14] | Potency [15] | Potency [16] | activity change, negative = inhibition [17] | Potency [18]
COc1ccccc1CNc1ncnc2ccc(-c3c(C)noc3C)cc12 | > 11.4 µM (inactive) | 7.94 µM (active) | > 46 µM (inactive) | > 46 µM (inactive) | inactive | inactive | inactive | inactive | -5.34% (inactive) | -3.01 | -7.6 | inactive |  |  |  |  |  |  |  | 
Cn1cccc1C(=O)N1CCC2(CCCN(C(=O)Nc3ccccc3)C2)CC1 | > 11.4 µM (inactive) |  |  | > 46 µM (inactive) | inactive | inactive |  |  | 7.87% (inactive) | 14.7 | 28.5 | inactive | -22.5% (inactive) | 4.11% (inactive) | inactive |  |  |  |  | 
c1ccc(C(c2ccccc2)N2CCC3(CCNCC3)CC2)cc1 | > 11.4 µM (inactive) | inactive |  | > 46 µM (inactive) | inactive |  |  |  | -5.07% (inactive) | 27.4 | 21.5 | inactive |  | 0.474% (inactive) | inactive | 3.98 µM (active) |  |  |  | 
COc1ccccc1CN1CCC2(CC1)CCN(S(C)(=O)=O)CC2 | > 11.4 µM (inactive) | inactive |  | > 46 µM (inactive) | inactive |  |  |  | -1.09% (inactive) | -18.8 | -18.2 | inactive | -27.6% (inactive) | -4.05% (inactive) | inactive |  | 0.02 µM (active) |  |  | 
COc1ccc(Oc2ncc3nc(-c4ccc(OC)cc4)c(=O)n(CCC#N)c3n2)cc1 | > 11.4 µM (inactive) |  | > 9.22 µM (inactive) | > 46 µM (inactive) | inactive |  |  |  | -1.07% (inactive) | 17.2 | 21 | inactive | 7.68% (inactive) | 2.86% (inactive) | inactive |  |  |  |  | 
O=C(Oc1ccccc1)N1CCC[C@@]2(CCN(c3ccncc3)C2)C1 | > 11.4 µM (inactive) | 20 µM (active) |  | > 46 µM (inactive) | inactive | inactive |  |  | 4.19% (inactive) | 13.6 | 23.8 | inactive |  | -2.61% (inactive) | inactive | 5.01 µM (active) |  |  |  | 
O=C(c1csnn1)N1CCC2(CCCN(C(c3ccccc3)c3ccccc3)C2)CC1 | > 11.4 µM (inactive) |  |  | > 46 µM (inactive) | inactive |  |  |  | -2.23% (inactive) | -8.01 | -8.95 | inactive | 1.14% (inactive) | 18.5% (inactive) | inactive |  |  |  |  | 
c1cncc(CNc2nc(-c3ccc4c(c3)OCO4)nc3ccccc23)c1 | > 11.4 µM (inactive) | 0.1 µM (active) | > 46 µM (inactive) | > 46 µM (inactive) | inactive | inactive | inactive | inactive | 6.87% (inactive) | 10.1 | 18 | inactive | -3.4% (inactive) | -7.26% (inactive) |  |  |  | 0.316 µM (active) |  | 
COc1ccc(-c2nc3cnc(N4CCNCC4)nc3n(CCC#N)c2=O)cc1 | > 11.4 µM (inactive) | 15.8 µM (active) | > 9.22 µM (inactive) | > 46 µM (inactive) | inactive | inactive |  |  | 4.58% (inactive) | 17 | 25 | inactive |  |  | inactive |  |  |  |  | 
COc1ccc(C(=O)N2CCC3(CCCN(C(c4ccccc4)c4ccccc4)C3)CC2)cc1 | > 11.4 µM (inactive) |  |  | > 46 µM (inactive) | inactive |  |  |  | -5.74% (inactive) | 2.37 | -2.89 | inactive |  | 18.3% (inactive) |  |  |  |  |  | 
CC(=O)N1CCC[C@@]2(CCN(Cc3nccs3)C2)C1 |  | inactive |  | > 46 µM (inactive) | inactive | inactive |  |  | 6.81% (inactive) | 16.2 | 26.9 | inactive | 8.54% (inactive) | 4.24% (inactive) |  |  |  |  | 1.66% (inactive) | 
Cc1noc(C)c1C(=O)N1CCC2(CCCN(C(=O)Nc3ccccc3)C2)CC1 |  | 12.6 µM (active) |  | > 46 µM (inactive) | inactive |  |  |  | 2.45% (inactive) | 20.4 | 27.5 | inactive | 0.607% (inactive) | -8.55% (inactive) | inactive |  |  |  | -21% (inactive) | 
Cc1noc(C)c1-c1ccc2ncnc(NC3CC3)c2c1 | > 11.4 µM (inactive) |  | > 46 µM (inactive) | > 46 µM (inactive) | inactive |  | inactive | inactive | -8.16% (inactive) | -21.4 | -28.4 | inactive |  |  | inactive |  |  |  |  | inactive
O=C(Nc1cccc(F)c1)N1CC2(CCN(C(=O)c3cnccn3)CC2)C1 |  | inactive |  | > 46 µM (inactive) | inactive |  |  |  | 6.82% (inactive) | 10.6 | 20.5 | inactive | 20.8% (inactive) | -2.15% (inactive) | inactive |  |  |  | -4.36% (inactive) | 
